Assay results published in the antibiotic and cytotoxicity screens of Wong et al. (2023).
The campaign covered roughly 39,000 compounds. About 500 (1.3%) were called active. The list comes from a sample in which actives are over-represented; it also holds similar structures and randomly drawn compounds.

What follows are molecules tested on S. aureus RN4220 (assay: growth inhibition call (relative growth <= 0.2)). Settings: 50 µM.
For `COC(=O)C1=CC(CCCO)=C[C@@H](c2ccc(CN3CCCC3)cc2)N(Cc2sc3ccccc3c2Cl)C=C1C(=O)OC`, the growth inhibition call was “inactive”. For `C[C@H](CO)N1C[C@H](C)[C@H](CN(C)C(=O)Nc2cccc3ccccc23)Oc2c(NC(=O)Nc3ccc(C(F)(F)F)cc3)cccc2C1=O`, the growth inhibition call was “inactive”. For `CC1(C(=O)O)CCC2(C)CCC3(C)C(=CC(=O)C4C5(C)CCC(O)C(C)(C)C5CCC43C)C2C1` (stereo unspecified), the growth inhibition call was “inactive”. With `C[C@@H]1CCCCO[C@@H](CN(C)C(=O)Nc2ccccc2)[C@@H](C)CN([C@H](C)CO)C(=O)c2cc(NC(=O)Cc3ccccc3)ccc2O1` the growth inhibition call was “inactive”. `NC(=O)c1cc[n+](CC2=C(C(=O)[O-])N3C(=O)C(NC(=O)Cc4cccs4)C3SC2)cc1` (stereo unspecified) was tested, and the growth inhibition call was “active”. `CO[C@@H]1CN(C)C(=O)c2ccc(NC(=O)C3CC3)cc2OC[C@H](C)N(C(=O)Cc2ccccn2)C[C@H]1C` was tested, and the growth inhibition call was “inactive”. In the case of `CNC[C@H]1OCCCC[C@@H](C)Oc2ccc(NC(=O)Nc3ccc(C(F)(F)F)cc3)cc2C(=O)N([C@H](C)CO)C[C@@H]1C`, the growth inhibition call is reported as “inactive”. For `Cc1ccc(S(=O)(=O)N(C)C[C@@H]2Oc3ccc(NC(=O)CCN4CCOCC4)cc3CC(=O)N([C@@H](C)CO)C[C@@H]2C)cc1`, the growth inhibition call was “inactive”. In the case of `CO[C@H](CN(C)S(=O)(=O)c1ccc(Cl)cc1)[C@@H](C)CN([C@H](C)CO)S(=O)(=O)c1cccc(Cl)c1`, the growth inhibition call is reported as “inactive”. With `C[C@@H]1CCCCO[C@@H](CN(C)C(=O)Nc2ccc3c(c2)OCO3)[C@@H](C)CN([C@@H](C)CO)C(=O)c2cc(NC(=O)Cc3ccccc3)ccc2O1` the growth inhibition call was “inactive”. With `Cc1nc2c(=O)n(C)c(=O)n(C)c2nc1Cl` the growth inhibition call was “active”. With `Clc1ccc(CSC(Cn2ccnc2)c2ccc(Cl)cc2Cl)cc1.O=[N+]([O-])O` (stereo unspecified) the growth inhibition call was “inactive”. With `C[C@@H]1CN([C@@H](C)CO)C(=O)c2cccc(NS(C)(=O)=O)c2O[C@@H]1CN(C)C(=O)Nc1ccc2c(c1)OCO2` the growth inhibition call was “inactive”. With `C[C@H](CO)N1C[C@H](C)[C@H](CN(C)S(=O)(=O)c2ccccc2)Oc2ccc(NS(C)(=O)=O)cc2CC1=O` the growth inhibition call was “inactive”. `CC[C@H]1OC(=O)[C@H](C)[C@@H](O[C@H]2C[C@@](C)(OC)[C@@H](O)[C@H](C)O2)[C@@H](C)[C@@H](O[C@H]2O[C@H](C)C[C@H](N(C)C)[C@H]2O)[C@](C)(O)C[C@@H](C)C(=O)[C@H](C)[C@@H](O)[C@]1(C)O` was tested, and the growth inhibition call was “active”. In the case of `C[C@H]1CN([C@@H](C)CO)C(=O)c2cccc(NS(=O)(=O)c3cn(C)cn3)c2O[C@@H]1CN(C)Cc1ccc(C(=O)Nc2ccccc2N)cc1`, the growth inhibition call is reported as “inactive”. `COc1ccc(NC(=O)Nc2ccc3c(c2)C(=O)N([C@H](C)CO)C[C@H](C)[C@@H](CN(C)C(=O)c2ccccc2)OCCCC[C@H](C)O3)cc1` was tested, and the growth inhibition call was “inactive”. For `CSCC[C@H](NC(=O)[C@H](Cc1c[nH]c2ccccc12)NC(=O)CNC(=O)[C@@H](NC(=O)[C@H](Cc1ccc(OS(=O)(=O)O)cc1)NC(=O)[C@H](CC(=O)O)NC(=O)[C@H](CCC(N)=O)NC(=O)[C@@H]1CCC(=O)N1)[C@@H](C)O)C(=O)N[C@@H](CC(=O)O)C(=O)N[C@@H](Cc1ccccc1)C(N)=O`, the growth inhibition call was “inactive”. For `CC[C@H]1OC(=O)C[C@@H](O)[C@H](C)[C@@H](O[C@@H]2O[C@H](C)[C@@H](O[C@H]3C[C@@](C)(O)[C@@H](O)[C@H](C)O3)[C@H](N(C)C)[C@H]2O)[C@@H](CC=O)C[C@@H](C)C(=O)/C=C/C(C)=C/[C@@H]1CO[C@@H]1O[C@H](C)[C@@H](O)[C@@H](OC)[C@H]1OC`, the growth inhibition call was “active”. In the case of `CCC1OC(=O)C(C)C(OC2CC(C)(OC)C(O)C(C)O2)C(C)C(OC2OC(C)CC(N(C)C)C2O)C(C)(O)CC(C)CN(C)C(C)C(O)C1(C)O` (stereo unspecified), the growth inhibition call is reported as “active”. In the case of `CC(C)(C)NCCCCOc1ccc(Cl)cc1C(C)(C)C`, the growth inhibition call is reported as “inactive”. For `C[C@@H]1CCCCO[C@@H](CN(C)Cc2ccc(C(=O)Nc3ccccc3N)cc2)[C@@H](C)CN([C@H](C)CO)C(=O)c2cc(NS(=O)(=O)c3ccc(F)cc3)ccc2O1`, the growth inhibition call was “inactive”. In the case of `COC1C=COC2(C)Oc3c(C)c(O)c4c(O)c(c(C=NN5CCN(C)CC5)c(O)c4c3C2=O)NC(=O)C(C)=CC=CC(C)C(O)C(C)C(O)C(C)C(OC(C)=O)C1C` (stereo unspecified), the growth inhibition call is reported as “inactive”. In the case of `COc1ccc(NC(=O)Nc2cccc3c2O[C@H](CN(C)S(C)(=O)=O)[C@H](C)CN([C@@H](C)CO)C3=O)cc1`, the growth inhibition call is reported as “inactive”. In the case of `CC(=O)O[C@H]1C[C@@]2(C)[C@@H](C[C@@H](O)[C@H]3[C@@]4(C)CC[C@@H](O)[C@@H](C)[C@@H]4CC[C@@]32C)/C1=C(\CCC=C(C)C)C(=O)O`, the growth inhibition call is reported as “active”. For `O=C(NC1CCCCCCC1)c1ccccc1-c1ccccc1`, the growth inhibition call was “inactive”. With `N[C@@]1(C(=O)O)CO[C@H]2[C@H](C(=O)O)[C@H]21` the growth inhibition call was “inactive”. `C[C@H](CO)N1C[C@H](C)[C@@H](CN(C)Cc2ccccc2C(F)(F)F)OCc2ccccc2-c2ccccc2C1=O` was tested, and the growth inhibition call was “active”. `COc1ccc(S(=O)(=O)Nc2ccc3c(c2)CC(=O)N([C@H](C)CO)C[C@H](C)[C@@H](CN(C)S(=O)(=O)c2cn(C)cn2)O3)cc1` was tested, and the growth inhibition call was “inactive”. In the case of `Cc1noc(C)c1NC(=O)N(C)C[C@@H]1OCCCC[C@@H](C)Oc2ccc(NC(=O)C3CCCCC3)cc2C(=O)N([C@@H](C)CO)C[C@@H]1C`, the growth inhibition call is reported as “inactive”. With `Cc1noc(C)c1NC(=O)Nc1ccc2c(c1)C(=O)N([C@H](C)CO)C[C@@H](C)[C@H](CN(C)S(=O)(=O)c1ccccc1)OCCCC[C@H](C)O2` the growth inhibition call was “inactive”.
